Outcome data for 9 molecules are collected here from PubChem BioAssay AID2284356 (EPA ToxCast).

Results filed as inconclusive are left out. Active and inactive are the calls of the source. Rule for the calls: active = hit-call score of the fitted dose curve at least 0.9, where 1 is the maximum; inconclusive = response in the unintended direction; inactive = score below 0.9.

zebrafish Estrogen Receptor (ER1), esr1 (gene 259252), sequence (P57717 whole entry, looked up): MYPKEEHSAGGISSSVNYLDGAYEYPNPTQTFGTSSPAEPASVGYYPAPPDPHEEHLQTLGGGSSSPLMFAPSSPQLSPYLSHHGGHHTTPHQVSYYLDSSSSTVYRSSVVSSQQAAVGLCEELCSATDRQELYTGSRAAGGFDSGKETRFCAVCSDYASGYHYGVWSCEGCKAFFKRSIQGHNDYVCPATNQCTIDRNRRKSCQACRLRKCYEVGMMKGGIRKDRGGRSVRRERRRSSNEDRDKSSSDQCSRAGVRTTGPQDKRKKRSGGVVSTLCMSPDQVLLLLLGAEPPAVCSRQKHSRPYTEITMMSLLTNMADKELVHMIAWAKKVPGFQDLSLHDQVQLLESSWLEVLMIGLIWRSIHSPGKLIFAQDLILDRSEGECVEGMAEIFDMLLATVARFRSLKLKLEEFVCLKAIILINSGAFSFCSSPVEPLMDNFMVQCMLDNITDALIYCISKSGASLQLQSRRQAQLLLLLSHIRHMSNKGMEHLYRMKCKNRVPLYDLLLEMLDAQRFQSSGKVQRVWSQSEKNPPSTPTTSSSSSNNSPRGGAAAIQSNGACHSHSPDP

The assay addresses zebrafish Estrogen Receptor (ER1), esr1 (gene 259252) (UniProt P57717). Nature of the assay: ATG_zfER1_EcoTox2: Attagene TRANS-FACTORIAL EcoTox-2 HepG2 Assay for zebrafish Estrogen Receptor (ER1). On the procedure:
ATG_EcoTox2 is a cell-based, multiplexed assay created by modifying the existing Attagene TRANS-FACTORIAL system to include a panel of nuclear receptors from some or all the following species: human (Homo sapiens), african clawed frog (Xenopus laevis), rainbow trout (Oncorhynchus mykiss), japanese medaka (Oryzias latipes), and zebrafish (Danio rerio). The ECOTOX2-FACTORIAL format uses HepG2, a human liver cell line, with measurements taken at 24 hours after chemical dosing in a 24-well plate. ATG_zfER1_EcoTox2 is one of 29 assay components calculated in the ATG_EcoTox2 assay. It is designed to make measurements of mRNA induction, a form of inducible reporter, as detected with fluorescence intensity signals by Reverse transcription polymerase chain reaction (RT-PCR) and Capillary electrophoresis technology.The assay endpoint ATG_zfER1_EcoTox2 was analyzed in the positive analysis fitting direction relative to DMSO as the negative control and baseline of activity. Using a type of inducible reporter, measures of mRNA for gain-of-signal activity can be used to understand the reporter gene at the transcription factor-level as they relate to the gene ER. Furthermore, this assay endpoint can be referred to as a primary readout, because this assay has produced multiple assay endpoints where this one serves a reporter gene function. To generalize the intended target to other relatable targets, this assay endpoint is annotated to the nuclear receptor intended target family, where the subfamily is steroidal.
Human liver HepG2 cells are transiently transfected with multiple reporter transcription units (MRTUs) in 6-well plates using FuGene 6 reagent (Roche; 3 ml FuGene/1 mg DNA). The MRTU constructs are regulated by a cis-regulating element (promoter). Each RTU expresses a GAL4-UAS that regulates the transcription of a nearby target reporter gene sequence. A major difference between the CIS and TRANS system is that in CIS activities of endogenous TFs are measured, whereas the TRANS assay evaluates changes in activities of exogenous, chimeric NR-Gal4 proteins. […] At the end of 24 hour incubation, total RNA was isolated using TriZol reagent (Invitrogen). The isolated RNA is then reverse-transcribed using oligo(dT) primer and Mo-MLV reverse transcriptase (Invitrogen) with DNAse I (Ambion) treatment for 30 min. The one-tenth of the produced cDNA was amplified by PCR using Taq DNA polymerase (Invitrogen) and two reporter sequence-specific primers. The PCR products were fluorescently labeled by primer extension with 6-arboxyfluorescein (6-FAM) 5'-labeled reporter sequence-specific primer (2 min at 95 C, 20 s at 68 C and 10 min at 72 C) and these products were digested with 5U of HpaI (New England Biolabs) for 2h at 37 C. The fragments were purified using Qiaquick PCR columns (Qiagen), analyzed on an ABI 3130xL genetic analyzer (Applied Biosystems) with peak positions identified by using a set of X-rhodamine (ROX)-labeled MapMarker1000 molecular weight standards (BioVentures). The raw capillary electrophoresis data was processed using Attagraph software (Attagene).
Consider `CC(c1cc2ccccc2s1)N(O)C(N)=O` (centres undefined), for which the call was inactive.

For `CC(C)OC(=O)C(C)(C)Oc1ccc(C(=O)c2ccc(Cl)cc2)cc1`, the call was inactive. For `C=C(c1ccc(C(=O)O)cc1)c1cc2c(cc1C)C(C)(C)CCC2(C)C` the value was “inactive”; for `Cc1ccc(C)c(OCCCC(C)(C)C(=O)O)c1`, “inactive”; for `CC(C)(Oc1ccc(CCNC(=O)c2ccc(Cl)cc2)cc1)C(=O)O`, “inactive”. For `CC(C)(Oc1ccc(Cl)cc1)C(=O)O` the value was “inactive”; for `C[C@]12C=CC(=O)C=C1CC[C@@H]1[C@@H]2C(=O)C[C@@]2(C)[C@H]1CC[C@]2(O)C(=O)CO`, “inactive”; for `CC(C)(Oc1ccc(C2CC2(Cl)Cl)cc1)C(=O)O` (centres undefined), “inactive”.

`C[C@@H]1C[C@H]2[C@@H]3CCC4=CC(=O)C=C[C@]4(C)[C@@]3(F)[C@@H](O)C[C@]2(C)[C@@]1(O)C(=O)COP(=O)(O)O`: the call was inactive.
